Measurements as given in PubChem BioAssay AID1159580 (chemical genetic matrix, 2015).
“And” between values parts separate entries of the source, which are not always exact repeats. Equal values may be shown once. Screen size: about 5,500 compounds; about 2,000 (36%) were called active. Another 18% or so got no clear call; they are omitted. Cut-off read from the data, not from the text of the source: active = normalized growth mostly below about 0.91 (no sharp cut-off); inconclusive = no clear call, values can overlap the other calls; inactive = mostly above about 0.92. This is one part of the list.

Assay: chemical genetic growth profiling, strain panel (AID 1159580);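 note: tested at 20 µM; growth read once vehicle control cultures reached saturation at 30 °C; 1 = growth at the plate median or of vehicle wells; lower values mean less growth of the strain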
Conditions: S. cerevisiae deletion strains, growth OD

Structure (SMILES): C/C=C(/C(=C/C)c1ccc(O)cc1)c1ccc(O)cc1
- normalized growth (locus YAL021C, strain ccr4, stronger effect = lower value): 1.02 (inactive)
- normalized growth (locus YAL026C, strain drs2, stronger effect = lower value): 0.9 (active)
- normalized growth (locus YAL030W, strain snc1, stronger effect = lower value): 0.978 (inactive)
- normalized growth (locus YBL061C, strain skt5, stronger effect = lower value): 0.974 (inactive)
- normalized growth (locus YBR009C, strain hhf1, stronger effect = lower value): 0.929 (inactive)
- normalized growth (locus YBR021W, strain FUR4, stronger effect = lower value): 0.907 (inactive)
- normalized growth (locus YBR023C, strain chs3, stronger effect = lower value): 0.968 (inactive)
- normalized growth (locus YBR171W, strain sec66, stronger effect = lower value): 0.94 (inactive)
- normalized growth (locus YBR229C, strain ROT2, stronger effect = lower value): 0.995 (inactive)
- normalized growth (locus YBR231C, strain swc5, stronger effect = lower value): 1 (inactive)
- normalized growth (locus YBR279W, strain paf1, stronger effect = lower value): 0.971 (inactive)
- normalized growth (locus YCL011C, strain gbp2, stronger effect = lower value): 0.968 (inactive)
- normalized growth (locus YCL016C, strain dcc1, stronger effect = lower value): 0.997 (inactive)
- normalized growth (locus YCL029C, strain bik1, stronger effect = lower value): 0.823 (active)
- normalized growth (locus YCL069W, strain vba3, stronger effect = lower value): 0.953 (inactive)
- normalized growth (locus YCR088W, strain abp1, stronger effect = lower value): 0.989 (inactive)
- normalized growth (locus YDL005C, strain med2, stronger effect = lower value): 0.992 (inactive)
- normalized growth (locus YDL035C, strain GPR1, stronger effect = lower value): 0.892 (inactive)
- normalized growth (locus YDL040C, strain nat1, stronger effect = lower value): 0.979 (inactive)
- normalized growth (locus YDL074C, strain BRE1, stronger effect = lower value): 0.492 (active)
- normalized growth (locus YDL101C, strain DUN1, stronger effect = lower value): 0.869 (active)
- normalized growth (locus YDL185W, strain tfp1, stronger effect = lower value): 0.844 (active)
- normalized growth (locus YDL192W, strain arf1, stronger effect = lower value): 0.567 (active)
- normalized growth (locus YDR001C, strain nth1, stronger effect = lower value): 0.962 (inactive)
- normalized growth (locus YDR069C, strain doa4, stronger effect = lower value): 0.974 (inactive)
- normalized growth (locus YDR101C, strain arx1, stronger effect = lower value): 0.846 (active)
- normalized growth (locus YDR137W, strain rgp1, stronger effect = lower value): 0.757 (active)
- normalized growth (locus YDR159W, strain sac3, stronger effect = lower value): 0.923 (inactive)
- normalized growth (locus YDR162C, strain NBP2, stronger effect = lower value): 0.561 (active)
- normalized growth (locus YDR195W, strain ref2): 0.989 (inactive)
- normalized growth (locus YDR297W, strain sur2, stronger effect = lower value): 0.952 (inactive)
- normalized growth (locus YDR318W, strain mcm21, stronger effect = lower value): 0.789 (active)
- normalized growth (locus YDR334W, strain swr1, stronger effect = lower value): 0.968 (inactive)
- normalized growth (locus YDR335W, strain msn5, stronger effect = lower value): 0.943 (inactive)
- normalized growth (locus YDR388W, stronger effect = lower value): 0.589 (active)
- normalized growth (locus YDR392W, strain spt3, stronger effect = lower value): 0.905 (inactive)
- normalized growth (locus YDR502C, strain sam2, stronger effect = lower value): 0.821 (active)
- normalized growth (locus YEL003W, strain gim4, stronger effect = lower value): 0.949 (inactive)
- normalized growth (locus YEL037C, strain rad23, stronger effect = lower value): 0.989 (inactive)
- normalized growth (locus YEL061C, strain CIN8 (second series), stronger effect = lower value): 0.973 (inactive)
- normalized growth (locus YEL061C, strain CIN8, stronger effect = lower value): 0.899 (active)
- normalized growth (locus YER015W, strain faa2, stronger effect = lower value): 0.953 (inactive)
- normalized growth (locus YER016W, strain bim1, stronger effect = lower value): 0.986 (inactive)
- normalized growth (locus YER110C, stronger effect = lower value): 0.982 (inactive)
- normalized growth (locus YER111C, strain swi4, stronger effect = lower value): 0.993 (inactive)
- normalized growth (locus YER155C, strain BEM2 (second series), stronger effect = lower value): 0.959 (inactive)
- normalized growth (locus YER155C, strain BEM2, stronger effect = lower value): 0.624 (active)
- normalized growth (locus YER167W, strain BCK2, stronger effect = lower value): 0.904 (inactive)
- normalized growth (locus YFR010W, strain ubp6, stronger effect = lower value): 0.982 (inactive)
- normalized growth (locus YGL078C, strain dbp3, stronger effect = lower value): 0.87 (active)
- normalized growth (locus YGL086W, strain mad1, stronger effect = lower value): 0.832 (active)
- normalized growth (locus YGL167C, strain pmr1, stronger effect = lower value): 0.978 (inactive)
- normalized growth (locus YGL173C, strain kem1, stronger effect = lower value): 0.927 (inactive)
- normalized growth (locus YGL227W, strain vid30, stronger effect = lower value): 0.985 (inactive)
- normalized growth (locus YGL240W, strain doc1, stronger effect = lower value): 0.945 (inactive)
- normalized growth (locus YGL248W, strain PDE1, stronger effect = lower value): 0.81 (active)
- normalized growth (locus YGL253W, strain hxk2, stronger effect = lower value): 0.971 (inactive)
- normalized growth (locus YGR135W, strain pre9, stronger effect = lower value): 0.836 (active)
- normalized growth (locus YGR229C, strain SMI1, stronger effect = lower value): 0.504 (active)
- normalized growth (locus YGR252W, strain gcn5, stronger effect = lower value): 0.682 (active)
- normalized growth (locus YHR013C, strain ard1, stronger effect = lower value): 1.15 (inactive)
- normalized growth (locus YHR027C, strain rpn1, stronger effect = lower value): 0.979 (inactive)
- normalized growth (locus YHR030C, strain SLT2, stronger effect = lower value): 0.691 (active) and 0.969 (inactive)
- normalized growth (locus YHR079C, strain IRE1 (second series), stronger effect = lower value): 0.802 (active)
- normalized growth (locus YHR079C, strain IRE1, stronger effect = lower value): 0.982 (inactive)
- normalized growth (locus YHR094C, strain hxt1, stronger effect = lower value): 0.968 (inactive)
- normalized growth (locus YHR129C, strain ARP1, stronger effect = lower value): 0.841 (active)
- normalized growth (locus YHR142W, strain chs7, stronger effect = lower value): 0.943 (inactive)
- normalized growth (locus YHR200W, strain rpn10, stronger effect = lower value): 0.845 (active)
- normalized growth (locus YIL066C, strain RNR3, stronger effect = lower value): 0.9 (inactive)
- normalized growth (locus YIL073C, strain SPO22, stronger effect = lower value): 0.976 (inactive)
- normalized growth (locus YIL125W, strain kgd1, stronger effect = lower value): 0.858 (active)
- normalized growth (locus YIR030C, strain dcg1, stronger effect = lower value): 0.958 (inactive)
- normalized growth (locus YJL092W, strain hpr5, stronger effect = lower value): 0.971 (inactive)
- normalized growth (locus YJL095W, strain BCK1 (second series), stronger effect = lower value): 0.944 (inactive)
- normalized growth (locus YJL095W, strain BCK1, stronger effect = lower value): 0.497 (active) and 0.978 (inactive)
- normalized growth (locus YJL115W, strain asf1, stronger effect = lower value): 0.984 (inactive)
- normalized growth (locus YJL129C, strain trk1, stronger effect = lower value): 0.9 (inactive)
- normalized growth (locus YJL134W, strain LCB3, stronger effect = lower value): 0.998 (inactive)
- normalized growth (locus YJL154C, strain vps35, stronger effect = lower value): 0.969 (inactive)
- normalized growth (locus YJL164C, strain tpk1, stronger effect = lower value): 0.972 (inactive)
- normalized growth (locus YJL166W, strain qcr8, stronger effect = lower value): 0.915 (inactive)
- normalized growth (locus YJL168C, strain set2, stronger effect = lower value): 0.979 (inactive)
- normalized growth (locus YJL187C, strain SWE1 (second series), stronger effect = lower value): 0.814 (active)
- normalized growth (locus YJR043C, strain POL32, stronger effect = lower value): 0.971 (inactive)
- normalized growth (locus YJR066W, strain TOR1, stronger effect = lower value): 0.931 (inactive)
